# A number with no mark means an inactive call. Active and inactive are the calls of the source. The call rests on the fitted dose curve; in most records, active means well fitted activation curve with a large enough effect; inconclusive means small, poorly fitted or top-dose-only effect; inactive means no such curve, though single readings can be large or run the other way.
# Biological target: Cytochrome P450 3A4 (Homo sapiens) (UniProt P08684)
# Assay: qHTS Assay for Activators of Cytochrome P450 3A4 (AID 885); further: nearly all actives have a fitted effect of over 65% in size
# Conditions: recombinant CYP3A4, Luciferin-PPXE luminescence, 60 min; series mostly up to 57.1 µM; activity change, positive = activation: at the top concentration
# Experimental: NIH Molecular Libraries Screening Centers Network [MLSCN]
# NIH Chemical Genomics Center [NCGC]
# The P450 gene superfamily is involved in the metabolism and clearance of xenobiotics. This assay used human CYP3A4 to measure the dealkylation of luciferin-6' phenylpiperazinylyl (Luciferin-PPXE; […]) to luciferin. The luciferin is then measured by luminescence after the addition of a luciferase detection reagent. Luciferin-PPXE concentration in the assay was equal to its KM for CYP3A4. Inhibitors and some substrates limit the production of luciferin, and decrease measured luminescence; activators increase the production of luciferin and luminescence.
# NCGC Assay Protocol Summary:
# Two uL of enzyme and substrate mix (final concentrations: 20nM CYP3A4, 25uM Luciferin-PPXE, 200mM KPO4) were dispensed into a white, solid bottom 1536-well microtiter plate. 23nL of compound was transferred by a pin tool. The plate was incubated at RT for 10 min. Two uL of an NADPH regeneration solution (Promega supplied reagent) was dispensed and the reaction was allowed to continue for 60 min at RT. Then the reaction was stopped by reconstituted luciferin detection buffer. After another 20 min of incubation the plate was read on the ViewLux (Perkin Elmer) at 60 sec exposure and 2x2 binning. This protocol was carried out with Promega-Glo reagents and further information can be found at http://www.promega.com/tbs/tb325/tb325.pdf. Data were normalized to the to AC100 inhibition (57 uM ketoconazole).
# Keywords: P450, CYP2D6, Luciferase, MLSMR, MLSCN, NIH Roadmap, qHTS, NCGC
# Potency means the concentration at half of the fitted maximal effect.
# Sequence of Cytochrome P450 3A4 (Homo sapiens) (P08684 whole entry, looked up): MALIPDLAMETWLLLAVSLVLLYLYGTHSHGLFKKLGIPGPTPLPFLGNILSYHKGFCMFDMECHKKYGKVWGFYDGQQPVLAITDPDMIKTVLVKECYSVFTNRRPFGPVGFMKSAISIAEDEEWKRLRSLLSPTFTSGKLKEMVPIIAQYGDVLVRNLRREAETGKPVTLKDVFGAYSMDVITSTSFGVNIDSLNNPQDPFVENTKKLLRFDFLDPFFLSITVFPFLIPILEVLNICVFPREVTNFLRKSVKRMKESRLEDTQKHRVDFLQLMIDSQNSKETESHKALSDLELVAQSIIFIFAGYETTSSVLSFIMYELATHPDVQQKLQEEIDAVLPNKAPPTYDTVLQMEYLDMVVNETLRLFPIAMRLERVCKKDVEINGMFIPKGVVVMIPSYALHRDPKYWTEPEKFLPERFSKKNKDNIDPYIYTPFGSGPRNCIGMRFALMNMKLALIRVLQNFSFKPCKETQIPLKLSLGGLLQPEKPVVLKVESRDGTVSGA
SMILES,Potency,"activity change, positive = activation"
Cn1cccc1C(=O)N1CCC2(CC1)CCN(C(c1ccccc1)c1ccccc1)CC2,15.8 µM (active),–
COC(=O)C1=C(C)NC(C)=C(C(=O)OCCSc2ccccc2)[C@@H]1C,–,-93.9%
O=c1c(-c2ccc(F)cc2)nc2cncnc2n1-c1ccccc1,–,-43%
Cc1noc(C)c1-c1nccc(NCCN2CCOCC2)n1,–,-30.8%
Cc1cccc(CNc2ccnc(-c3ccccc3C(F)(F)F)n2)c1,–,-58.8%
COCCn1c(=O)c(C)nc2cncnc21,–,-71.2%
CN(Cc1ccco1)c1cc(-c2cccc(NS(C)(=O)=O)c2)ncn1,–,-71.7%
COc1ccc(-c2cc(=O)c3c(OC)c(OC)c(OC)c(OC)c3o2)cc1,–,-64%
Cn1cccc1C(=O)N1CCC2(CCCN(c3cccc(-c4ccccc4)c3)C2)CC1,–,-64.5%
CC[C@@H]1Cn2c(c3nc(-c4ccccc4)nc-3n(C)c2=O)N1,12.6 µM (active),–
COc1cccc(Cn2c(=O)c(-c3cccc(C#N)c3)nc3cnc(Nc4ccccc4)nc32)c1,–,-32.5%
COc1ccc(-c2nc3cnc(OC)nc3n(C)c2=O)cc1,–,-85.7%
O=C(Oc1ccccc1)N1CCC2(CCCN(c3cccc(-c4ccccc4)c3)C2)CC1,–,-40.2%
COc1ccc(-n2c(=O)c(-c3ccc(F)c(F)c3)nc3cncnc32)cc1,–,-40.5%
COc1ccc(-c2nc3cnc(N4CCN(C)CC4)nc3n(CCC#N)c2=O)cc1,–,-36.7%
COc1cccc(Cn2c(=O)cnc3cnc(OC)nc32)c1,–,-102%
Cc1cnc(CNc2ncncc2-c2ccc(N(C)C)cc2)cn1,–,-84.1%
O=C(Oc1ccccc1)N1CCC2(CC1)CCN(c1cccc(-c3ccccc3)c1)CC2,7.94 µM (active),–
COc1cccc(-c2ccc3ncnc(NC4CC4)c3c2)c1,–,-74.4%
COc1ccc(NC(=O)N2CCC3(CC2)CCN(C(=O)c2cccc(F)c2)CC3)cc1,12.6 µM (active),–

SMILES,Potency,"activity change, positive = activation"
COc1ccc(CNc2ncnc3ccc(-c4ccoc4)cc23)c(OC)c1,–,-103%
O=C(Nc1cccc(F)c1)N1CC[C@@]2(CCCN(C(=O)c3cc(C(F)(F)F)cc(C(F)(F)F)c3)C2)C1,–,-81.1%
CN(Cc1ccco1)c1ncncc1-c1cccc(NS(C)(=O)=O)c1,–,-82.1%
O=c1cnc2cnc(N3CCOCC3)nc2n1Cc1ccc(F)cc1,–,-57.3%
COc1ccc(NC(=O)N2CC[C@@]3(CCCN(C(=O)c4cccc(F)c4)C3)C2)cc1,–,-57.3%
COCCNc1nc(-c2cccc(OC)c2)nc2ccccc12,–,-80.8%
CC(=O)NCCNc1ncnc2ccc(-c3ccccc3C#N)cc12,–,-44.2%
COc1ccc(CNc2cc(-c3cccnc3)ncn2)c(OC)c1,–,-104%
CC(=O)N1CCC[C@@]2(CCN(Cc3nccs3)C2)C1,–,-56%
Cn1cccc1C(=O)N1CCC2(CC1)CN(c1ccccn1)C2,12.6 µM (active),–
COc1cc(C)c2c(c1C=O)Oc1c(c(C)c(O)c3c1C(O)OC3=O)OC2=O (stereo not given),–,-75.5%
O=C(Nc1ccccc1)N1CC[C@@]2(CCCN(C(=O)c3ccncc3)C2)C1,–,-49.4%
COc1ccccc1CCn1c(=O)c(CCc2ccccc2)nc2cncnc21,–,-94.2%
O=C1C=CC2=C3c4cc(O)c(O)cc4CC3(O)COC2=C1O (stereo not given),inactive,–
Clc1ccccc1-c1nc(NCc2cccnc2)c2ccccc2n1,–,-98.1%
CCCN1C[C@H](CSC)C[C@H]2c3cccc4[nH]cc(c34)C[C@@H]21,–,-65.9% [at 25.6 µM]
Cc1ccccc1-c1cncnc1NCCN1CCOCC1,–,-103%
Cc1nc2cnc(Oc3ccccc3)nc2n(-c2ccccc2)c1=O,–,-36.8%
COc1cccc(-c2cncnc2NCc2cccnc2)c1,–,-116%
Cc1noc(C)c1-c1nccc(N(C)Cc2ccco2)n1,–,-41.8%
